The values that follow come from PubChem BioAssay (NCI).

The panel holds about 83,000 compounds, 20% with a hit somewhere; the sample as a whole holds those more often.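 Plates (96-well) were seeded with cells, treated with compound at one concentration, and incubated for 48 hours before percent growth was determined.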 Unmarked numbers belong to inactive results. Active and inactive are the calls of the source. Rule for the calls: active = growth percent below 10; inactive = the rest.

Among the test systems are T-47D breast; BT-549 breast; MDA-MB-435 melanoma; SW-620 colon; MCF7 breast; HCT-116 colon; HCC-2998 colon; KM12 colon.
What all share (assay): NCI-60 one-dose screen, 48 h (100 = growth as untreated, 0 = no growth, -100 = all killed)
Details in all cases: 10 µM unless noted

Regarding `Fc1ccc2c(CN3CCO[C@H](COc4cccc(Cl)c4)C3)c[nH]c2c1`, the growth in the experiment with T-47D breast is 37.5%; in the experiment on BT-549 breast it was 57.7%; in the experiment on MDA-MB-435 melanoma it was 50%; in the experiment on SW-620 colon, 59.7%; with MCF7 breast, 20.3%; in the experiment with HCT-116 colon, 28.8%. For the same compound, the growth is 96.9% in the experiment with HCC-2998 colon and 38.9% in the experiment on KM12 colon.

With `Cc1cc(C)cc(CCCCCCCCCCCCCCCCCC(=O)O)c1`, the growth was 82.4% in the experiment on T-47D breast; 103% in the experiment with BT-549 breast; 115% in the experiment with MDA-MB-435 melanoma; 108% in the experiment on SW-620 colon; 96.1% in the experiment with MCF7 breast; 99.9% in the experiment on HCT-116 colon. The growth in the experiment on HCC-2998 colon was 102%; with KM12 colon, 106%.

For `[Ag].[Ag].[NH-]S(=O)(=O)c1ccc(N=Nc2cc(N=Nc3ccc(S([NH-])(=O)=O)cc3)c3c(NC(=O)C(Cl)Cl)cccc3c2OC(=O)C(Cl)Cl)cc1.[c-]1nccs1.[c-]1nccs1`, the growth in the experiment on T-47D breast was 7.8% (active); with BT-549 breast, 104%; with MDA-MB-435 melanoma, 87.2%; in the experiment with SW-620 colon, 58.7%; in the experiment with MCF7 breast it was 50.8%; with HCT-116 colon it was 65.4%. Moreover, the results for the growth with HCC-2998 colon and in the experiment with KM12 colon were 99.1% and 80.9%, respectively.

As to `CC(=O)c1cccc(Nc2ncnc3ccc(NC(=O)c4ccco4)cc23)c1`, the growth in the experiment on T-47D breast was 77.1%; with BT-549 breast, 96.5%; in the experiment on MDA-MB-435 melanoma, 83%; with SW-620 colon, 115%; in the experiment on MCF7 breast it was 80.9%; in the experiment with HCT-116 colon, 91%. The growth with HCC-2998 colon was 111%.

As to `COc1cc(-c2n/c(=C\c3c(O)[nH]c4cc(Cl)ccc34)cc3c2=Nc2ccccc2-3)cc(OC)c1OC`, the growth is 67.2% in the experiment with T-47D breast; 45.2% with BT-549 breast; 66.2% with MDA-MB-435 melanoma; 41.5% with SW-620 colon; 55.7% in the experiment on MCF7 breast; 52.9% in the experiment with HCT-116 colon. Also, the growth in the experiment on HCC-2998 colon is 93.1%; with KM12 colon, 51.8%.

On to `CCOc1cccc(/C=N/NC(=O)c2ccc(Nc3ccnc(C(F)(F)F)c3)cc2)c1O`, for which the growth in the experiment with T-47D breast is 3.07% (active); with BT-549 breast, 14.6%; in the experiment on MDA-MB-435 melanoma, 40.2%; with SW-620 colon, 32.1%; in the experiment on MCF7 breast, -1.78% (active); with HCT-116 colon, 7.55% (active). Besides, the growth is 35.3% with HCC-2998 colon and 24.8% in the experiment on KM12 colon.

As to `COc1ccc(/C(=C\c2cc(OC)c(OC)c(OC)c2)C(=O)N2CCN(c3ccccc3)CC2)cc1O`, the growth in the experiment with T-47D breast was 87.4%; in the experiment on BT-549 breast it was 103%; in the experiment with MDA-MB-435 melanoma, 98.1%; with SW-620 colon, 104%; in the experiment on MCF7 breast it was 92.5%; in the experiment with HCT-116 colon it was 106%. Moreover, the growth in the experiment on HCC-2998 colon is 98.1%; with KM12 colon it was 96.7%.

Turning to `COc1ccc(-c2nc(-c3cc(OC)cc(OC)c3)[nH]c2-c2ccc(OC)cc2)cc1`, the growth is 6.56% (active) in the experiment with T-47D breast; 51% in the experiment on BT-549 breast; 48.7% with MDA-MB-435 melanoma; 73.6% in the experiment with SW-620 colon; 34.9% with MCF7 breast; 40.8% in the experiment with HCT-116 colon. In addition, the growth in the experiment with HCC-2998 colon is 42.9%; in the experiment on KM12 colon, 46.5%.

In the case of `COc1ccc(C2CC(c3cccc(Nc4ccnc5cc(Cl)ccc45)c3)=NN2c2ccc(Cl)cc2)cc1` (configuration not stated), the growth is 40.6% in the experiment with T-47D breast; 56.7% in the experiment with BT-549 breast; 30.6% in the experiment on MDA-MB-435 melanoma; 30.7% in the experiment on SW-620 colon; 65% with MCF7 breast; 66.3% with HCT-116 colon. Moreover, the growth is 7.59% (active) with HCC-2998 colon and 22.2% in the experiment on KM12 colon.

As to `COc1ccc2nc(NC(=O)/C(=C/c3cc(OC)c(OC)c(OC)c3)c3ccc(OC)c(OC)c3)sc2c1`, the growth is 74.4% in the experiment on T-47D breast; 101% in the experiment on BT-549 breast; 101% with MDA-MB-435 melanoma; 102% in the experiment with SW-620 colon; 87.1% in the experiment with MCF7 breast; 96.3% in the experiment with HCT-116 colon. Moreover, the growth in the experiment with HCC-2998 colon was 113%; in the experiment with KM12 colon it was 101%.

For the compound `COc1ccc(/C=C2\CCCC3=C2N=C2SC(C)=NN2C3c2ccc(OC)c(OC)c2)cc1OC` (configuration not stated), the growth in the experiment with T-47D breast is 48.3%; in the experiment on BT-549 breast it was 33.9%; with MDA-MB-435 melanoma, 11.6%; with SW-620 colon, 27.3%; in the experiment with MCF7 breast it was 19.3%; in the experiment with HCT-116 colon, -28.1% (active). Further, the results for the growth in the experiment on HCC-2998 colon and with KM12 colon were 30.5% and 15.5%, respectively.

As to `Cc1cc(C#Cc2ccccc2)ccc1-n1c(/C=C/c2ccc(F)cc2)nc2ccccc2c1=O`, the growth in the experiment with T-47D breast is 41%; in the experiment on BT-549 breast, 90.4%; in the experiment on MDA-MB-435 melanoma, 66.9%; in the experiment with SW-620 colon it was 47.8%; in the experiment on MCF7 breast, 38.8%; with HCT-116 colon, 46%. The values for the growth with HCC-2998 colon and with KM12 colon were 86.6% and 62.5%, respectively.

Turning to `O=C(OCc1ccc2c(Br)cc(Br)c(O)c2n1)c1cc2ccccc2[nH]1`, the growth in the experiment on T-47D breast was -69.5% (active); in the experiment on BT-549 breast, -84.3% (active); in the experiment on MDA-MB-435 melanoma, -80.6% (active); in the experiment on SW-620 colon it was -69.2% (active); with MCF7 breast it was -35.5% (active); with HCT-116 colon, -72.9% (active). For the same compound, the values for the growth in the experiment on HCC-2998 colon and in the experiment with KM12 colon were -77.7% (active) and -19% (active), respectively.

`NC(=O)c1noc(C(=O)c2ccccc2)c1N`: the growth in the experiment with T-47D breast was 100%; in the experiment with BT-549 breast, 98.2%; in the experiment with MDA-MB-435 melanoma, 95.6%; with SW-620 colon it was 101%; in the experiment on MCF7 breast, 97.3%; in the experiment with HCT-116 colon, 85.4%. The growth was 119% in the experiment with HCC-2998 colon and 98.7% in the experiment with KM12 colon.

In the case of `CC(C)CC(NC(=O)OCC1c2ccccc2-c2ccccc21)C(=O)O` (configuration not stated), the growth was 95.8% in the experiment on T-47D breast; 97% in the experiment on BT-549 breast; 93.7% in the experiment with MDA-MB-435 melanoma; 116% in the experiment with SW-620 colon; 89.4% in the experiment on MCF7 breast; 103% in the experiment with HCT-116 colon. In addition, the values for the growth in the experiment on HCC-2998 colon and in the experiment on KM12 colon were 112% and 106%, respectively.

For `CCCCCCCCCCCCCCCCS(=O)(=O)Nc1cc(C(=O)NN)cc(C(=O)NN)c1`, the growth in the experiment with T-47D breast was 42%; with BT-549 breast, 61.5%; in the experiment on MDA-MB-435 melanoma, 89.9%; in the experiment with SW-620 colon, 96%; with MCF7 breast it was 72.1%; in the experiment with HCT-116 colon, 71.3%. For the same compound, the growth is 48.2% in the experiment on HCC-2998 colon and 73% with KM12 colon.
